# Screens deposited in PubChem by National Center for Advancing Translational Sciences (NCATS).
# Only some compounds are listed: those with a hit (about 21% of all), similar ones and a draw of the others.
# NS1 inh: inhibitors of influenza NS1 protein function; Potency, µM (top dose mostly 46.1 µM); 270,000 tested, 0.4% active; AID 2326; calls by dose curve; note: actives are rising curves; nearly all actives have a fitted effect of over 50% in size
#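 Recovery from NS1-induced slow growth read by OD600 in budding yeast switched to galactose assay medium (pH 6.0, -URA) at 1:100 dilution. Compound 23 nl per well; the matching strain lacking NS1 serves as control.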
# Sm TGR inh: blocks Schistosoma mansoni thioredoxin glutathione reductase. Q962Y6. purified TGR, DTNB reduction, TNB absorbance 405 nm. Potency, µM (doses to about 114 µM), most hits filed as inhibitors. 360,000 tested, 3% active; note: nearly all actives have a fitted effect of over 60% in size
#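 Kinetic colorimetric format: TGR-catalysed, NADPH-driven DTNB reduction monitored via TNB absorbance. Enzyme dispensed at 20 nM; compound exposure 15 min at room temperature before reaction start.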
# CHX counter: affects cycloheximide protein synthesis inhibition readout, counter-screen. cell reporter, cycloheximide protein synthesis inhibition counterscreen. max response, %. 300,000 tested, 12% active; in the data active = max response mostly above about 13%, no sharp cut-off; inactive = mostly below about 14%; note: read at 38.3 µM for the half of the compounds with a filed dose
# Pf growth 48h: inhibits P. falciparum growth in the first generation, 48 h | AID 504832 | P. falciparum luciferase growth in erythrocytes, 48 h | Potency, µM (series often up to 28.7 µM), usual class: inhibitors | 310,000 tested, 5.9% active
#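 First compound was added to culture medium, then infected red cells at 0.1% parasitemia and 2% hematocrit (final). After incubation at 37 C under 5% CO2, luciferase detection reagent was dispensed and light output recorded.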
# Shiga toxin inh: Shiga toxin inhibition; Vero cells, Shiga toxin protein synthesis inhibition reporter; inhibition, % at 38.7 µM; 290,000 tested, 9.2% active; AID 2315; in the data active = inhibition mostly above about 28%, no sharp cut-off; inactive = mostly below about 43%
# Pf growth 96h: P. falciparum growth inhibition at 96 hours | 320,000 tested, 6.9% active | Potency, µM (series often up to 28.7 µM), usual class: inhibitors | P. falciparum luciferase reporter growth, 96 h
#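 Luminescence readout: decreased luciferase signal marks inhibited growth of reporter-expressing P. falciparum in infected red cells (2% hematocrit, 0.05% parasitemia final), exposed to compound two generations (96 h, 37 C, 5% CO2).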
# Hits are given with their value; - = inactive; ? = inconclusive; . = not tested or not shown. Unless noted, calls come from the whole dose curve; as a rule, active = well fitted curve in the direction sought with a large enough effect; inconclusive = small, poorly fitted or top-dose-only effect, or another doubt; inactive = no such curve, though single readings can be large; an effect the other way counts as inactive or inconclusive.
SMILES,NS1 inh,Sm TGR inh,CHX counter,Pf growth 48h,Shiga toxin inh,Pf growth 96h
OCCC1CN(Cc2cc(F)ccc2F)CCN1CCCc1ccccc1 (centres undefined),-,-,-,?,-,13.1µM
O=C(NCC(=O)N1CCCC(C(F)(F)F)C1)c1ccccc1Br (centres undefined),.,-,.,-,.,-
C/C(=N\NC(=O)c1ccco1)c1ccc(NC(=O)c2cccs2)cc1,-,-,64,-,130,-
CCN1CCC(CNCc2cn(-c3ccc(OC)cc3)nc2-c2ccccc2Cl)C1 (centres undefined),-,-,-,2.1µM,-,?
COc1cc(Cl)ccc1OCc1cc(C(=O)NCC(C)(C)N2CCOCC2)no1,-,?,43,-,50,-
CC(C)CN1CCC(CN(C)Cc2nc(-c3cnccn3)no2)CC1,-,-,-,-,-,-
O=C(CCCN1C(=O)c2ccccc2C1=O)Nc1cccc(S(=O)(=O)NC2=NCCC2)c1,-,-,-,?,-,-
CCN(CC)c1ccc(S(=O)(=O)N2CCOCC2)cc1NS(C)(=O)=O,-,-,-,-,-,-
COc1cc(OC)cc(C(=O)N[C@H](C(=O)Nc2cc(C)cc(C)c2)C(C)C)c1,.,-,-,?,-,?
COc1ccc(N(CC(=O)Nc2ccc3c(c2)OCO3)S(=O)(=O)c2ccc(C)cc2)cc1OC,-,-,-,?,-,?
COc1ccc(S(=O)(=O)N2CCc3ccccc32)cc1C(=O)OCC(=O)c1c(N)n(C)c(=O)n(C)c1=O,-,-,-,4.15µM,-,-
Cc1ccccc1C(=O)Nc1ccccc1OCc1cc(=O)n2ccccc2n1,.,-,.,.,.,.
C[C@@]12C(=O)Nc3ccccc3C(=O)N1[C@H]1c3cc(Br)ccc3OC[C@@H]1[C@@H]2c1ccccc1,.,-,.,?,.,?
COc1cc(CN(C2CCCCC2)S(=O)(=O)c2ccc(S(=O)(=O)N(C)C3CCCCC3)cc2)cc(OC)c1OC,?,-,-,?,-,8.3µM
N#Cc1ccsc1NC(=O)CN1CCCCCC1,-,-,-,.,-,-
COc1ccc(S(=O)(=O)N2CCCC2CNC(=O)C(=O)Nc2ccc(F)cc2)cc1 (centres undefined),.,-,.,?,.,?
O=c1[nH]c(=O)n(-c2cc(Br)c(O)c(Br)c2)cc1Br,-,-,-,-,.,?
COc1cc(N)ccc1NC(=O)c1cc2ccccc2o1,-,-,42,-,64,?
CCOc1ccc(NC(=O)CN(C)C(=O)C2CC(=O)N(Cc3ccco3)C2)cc1OCC (centres undefined),.,44.7µM,.,?,.,?
O=C(CSc1ccc(Br)cc1)N1CCN(C(=O)c2ccco2)CC1,-,-,-,-,-,-
Cc1cccc(C)c1OCC(=O)N/N=C/c1cccnc1,-,-,-,-,-,-
Nc1c(C(=O)CSc2nnc(COc3ccc(Cl)cc3)o2)c(=O)[nH]c(=O)n1C1CC1,.,-,.,?,.,10µM
CC(C)CCn1c(=O)c(C(=O)Nc2ccccc2S(N)(=O)=O)c(O)c2ccccc21,-,-,-,-,-,.
C=C(Cl)COc1ccc2c(CC)cc(=O)oc2c1,-,-,-,-,-,.
O=C(c1cc(-c2ccc(Cl)cc2)on1)N1CCN(c2ccc(F)cc2)CC1,-,-,-,-,-,?
SMILES,NS1 inh,Sm TGR inh,CHX counter,Pf growth 48h,Shiga toxin inh,Pf growth 96h
Cc1nn(C(=O)COc2ccccc2Br)c(C)c1Sc1ccccc1,.,-,.,.,.,.
CCc1ccc2nc(NC(=O)C3CSC4(C)CCC(=O)N34)sc2c1 (centres undefined),.,-,.,-,.,-
CCn1c(/C=C2\C(=O)Nc3ccccc32)nc2ccccc2c1=O,-,-,-,?,-,?
CCOc1cc(S(=O)(=O)N(Cc2ccccc2)Cc2ccccc2)c(OCC)cc1-n1cnnn1,-,-,-,?,-,6.6µM
COc1cccc(COC(=O)C2CCN(S(=O)(=O)c3ccc(C)cc3)CC2)c1OC,.,-,.,?,.,-
CCNC(=O)Cc1c(OC)ccc2cc(Br)ccc12,-,-,-,-,-,-
NC(=O)c1ccccc1NC(=O)c1ccc2ccccc2c1,-,-,57,-,79,-
Cc1cccc(Cn2c(COc3ccccc3)nc3ccccc32)c1,.,-,.,.,.,.
Cc1cc(C)c(NC(=S)NC(CO)(CO)CO)c(C)c1,-,-,-,-,-,-
CCOc1ccccc1C(=O)NCC(=O)NCC(c1ccco1)N1CCCCC1 (centres undefined),.,-,.,-,.,-
CSc1c(CC(=O)Nc2ccccc2Cl)n(Cc2ccccc2)c2ccccc12,-,-,-,?,-,?
COc1ccccc1C(=O)Nc1nc2cc3c(cc2s1)OCO3,-,-,54.9,-,89.6,-
Cc1ccc(S(=O)(=O)N2CCC(C(=O)NCCN3CCCCCC3)CC2)cc1,-,?,-,12µM,-,-
Cc1ccc2c(c1)C1CN(C)CCC1N2C(=S)NC(=O)c1ccc(Cl)cc1Cl (centres undefined),-,-,-,?,-,5.9µM
Cc1ccc(C)c(NC(=O)CSc2ncc3c(n2)-c2ccc(Cl)cc2N(C)S3(=O)=O)c1,.,-,.,.,.,.
CN(C)c1ccc(NC(=O)CSc2nnc(-c3ccco3)c(-c3ccco3)n2)cc1,-,35µM,-,-,-,?
COc1ccc(N2C(=O)c3ccccc3NC2c2ccccc2O)cc1 (centres undefined),-,-,42.6,-,56.5,-
CC(C)(O)C1Cc2cc(/C=C/C(=O)O)c(O)cc2O1 (centres undefined),-,0.22µM,-,-,-,-
Cc1nnc(Oc2ccccc2)c2ccccc12,-,-,24,-,47,-
O=C(CCCc1ccccc1)N=C1SC2CS(=O)(=O)CC2N1c1ccccc1 (centres undefined),-,-,-,-,-,-
CC(C)Oc1ccc(S(=O)(=O)N2CCOCC2)cc1NC(=O)Cc1cccs1,.,-,.,13µM,.,?
COc1ccc(C(=O)c2ccc(OC)c(OC)c2)cc1,-,-,-,.,-,-
CCOC(=O)C1CCN(Cc2cc(Cl)c3ccccc3c2O)CC1,-,4.5µM,12,1.2µM,-,1.2µM
O=C(CCN1C(=O)/C(=C\C=C\c2ccccc2)SC1=S)Nc1ccc(C(=O)O)cc1,-,-,15,-,-,-
COC(=O)C1=C(C)NC(C)=C(C(=O)OC)C1c1cc2cc(C)ccc2[nH]c1=O,-,?,-,-,-,-
SMILES,NS1 inh,Sm TGR inh,CHX counter,Pf growth 48h,Shiga toxin inh,Pf growth 96h
CCc1noc(C)c1C(=O)Nc1cccc(S(=O)(=O)N2CCCCCC2)c1,.,-,.,?,.,-
C=CCN1C(=O)C(Cc2ccc(Br)cc2)S/C1=N\N=C\c1ccco1 (centres undefined),-,?,-,-,-,12µM
C[n+]1nc(Nc2cccc3ccccc23)sc1-c1ccc(C(=O)O)cc1,-,-,17.5,-,35.4,-
N#CCC(=O)Nc1nc(-c2ccc3c(c2)OCCO3)cs1,-,-,32,-,56,10µM
Nc1nccnc1C(=O)OCC(=O)NCCc1ccc(Cl)cc1,.,-,.,-,.,-
CC1CCc2c(C(=O)Oc3cccc(-n4cnnn4)c3)csc2C1 (centres undefined),-,-,-,5.86µM,-,?
Cc1ccc(C)c(/C(O)=C2/C(=O)C(=O)N(CCN3CCOCC3)C2c2ccco2)c1 (centres undefined),?,20µM,-,?,-,?
CC(=O)N1CCN(S(=O)(=O)c2cccc(C(=O)Nc3ccc(F)c(F)c3)c2)CC1,-,-,-,-,-,-
O=C(COc1cccc2cccnc12)Nc1cccc(S(=O)(=O)N2CCCC2)c1,.,-,.,10µM,.,?
